Data published in PubChem BioAssay (Tox21).
Inconclusive results are not listed. A number with no mark means an inactive call. Calls follow the shape of the dose curve; as a rule, active = well fitted cell-killing curve with a large enough effect in the repeat runs; inconclusive = weak or mixed curves, or effect the other way; inactive = flat fitted curve, though single readings scatter.

assay: qHTS assay to identify small molecule antagonists of the retinoid acid receptor (RAR) signaling pathway - cell viability counter screen (AID 1159551); details: C3RL4 cells viability, ATP luminescence (CellTiter-Glo), 6 h; series mostly up to 92.4 µM; activity change, negative = cytotoxicity: at the top concentration; also: nearly all actives have a fitted effect of over 35% in size
From the text: U.S. Tox21 Program National Center for Advancing Translational Sciences [NCATS] NIH Chemical Genomics Center [NCGC] U.S. Environmental Protection Agency [EPA] National Institutes of Environmental Health Sciences [NIEHS] National Toxicology Program [NTP] U.S. Food and Drug Administration [FDA] Tox21 Assay Overview: All-trans Retinoic acid (atRA) is the potent natural metabolite of retinol and plays an important role in normal embryonic development and maintenance of cellular phenotype in adult animals. atRA is the activating ligand for the retinoic acid receptors (RARs) which form heterodimers with retinoid X receptors (RXRs) on the retinoic acid response element (RARE). Through activation of the RAR/RXRs nuclear receptors, atRA regulates the transcription of a large number of protein-coding genes and regulatory RNAs. Intracellular levels of atRA are controlled by the retinol signaling pathway (RSP) that regulates the biosynthesis and catabolism of atRA to maintain physiological levels. Chemicals that interfere with the RSP can cause abnormal intracellular levels of atRA and therefore are potential developmental toxicants. To assess compounds for the potential adverse effect on embryonic development through interfering with retinol signaling, a cell-based RARE luciferase reporter gene assay was used. C3RL4 cell line (OARSA/CFSAN/FDA, Laurel, MD) was used to screen Tox21 10K compound library for identifying inhibitors of the RSP. Also cytotoxicity was assessed by determining the viability of cells based on the quantitation of ATP.
Tox21 Assay Protocol Summary: C3RL4 cells were seeded at 1,000/well in 4 uL of assay medium into white solid 1,536-well tissue culture plates (Greiner Bio-One North America Inc. Monroe, NC) using a Multidrop Combi (Thermo Scientific, Waltham, MA) dispenser. After incubation at 37 C and 5% CO2 for an overnight, 23 nL of compounds dissolved in DMSO, positive control or DMSO only were transferred by a Pintool station (Kalypsys, San Diego, CA). One ul of 1 uM (final concentration) of Retinol was added right after the compound addition by using a Flying Reagent Dispenser (FRD) (Aurora Discovery, San Diego, CA). After 6 hr incubation at 37 C and 5% CO2, 5 uL of CellTiter-Glo reagent (Promega Corporation, Madison, WI) was added to each assay plate using an FRD. Luminescence was quantified on a ViewLux plate reader (PerkinElmer, Waltham, MA) after 30 min incubation at room temperature.
% is scaled to controls: 0 for no effect and ±100 for the full control effect.

SMILES | activity change, negative = cytotoxicity
O=C(C(Cl)Cl)N1CCOC12CCCCC2 | -1.17%
CCCCCCCCCCCCOCCOS(=O)(=O)O | -3.72%
CCN(CC)CCNC(=O)COc1ccc(Cl)cc1 | -0.693% [at 42.5 µM]
CCCCNc1ccc(C(=O)OCCN(CC)CC)cc1 | -0.0285% [at 42.5 µM]
CCOC(=O)NCCC[Si](OCC)(OCC)OCC | 0.104%
CN(CC1(C)CCCO1)S(=O)(=O)c1ccc(Cl)c(S(N)(=O)=O)c1 (stereo not given) | 1.99% [at 42.5 µM]
Nc1ccc2ccccc2c1S(=O)(=O)O | 0.1%
CCOc1ccccc1N | -0.286%
CCCCCCn1c(=O)c2c(ncn2C)n(C)c1=O | 1.65% [at 42.5 µM]
CC1=C(CC(=O)O)c2cc(F)ccc2/C1=C\c1ccc(S(C)(=O)=O)cc1 | -1.51% [at 42.5 µM]
Cc1onc(-c2ccccc2)c1C(=O)Cl | 1.59% [at 42.5 µM]
CN1CCN(N)CC1 | 0.844% [at 42.5 µM]
O=C(O)c1cccc(Cl)c1Cl | -0.595%
CC(C)NC[C@@H](O)COc1cccc2ccccc12 | 0.538% [at 42.5 µM]
CCC(=O)c1ccc2c(c1)N(CCCN(C)C)c1ccccc1S2 | -0.986% [at 42.5 µM]
O=Cc1ccc(O)c(O)c1O | 2.08% [at 42.5 µM]
COC(=O)N[C@H](C(=O)N[C@@H](Cc1ccccc1)[C@@H](O)CN(Cc1ccc(-c2ccccn2)cc1)NC(=O)[C@@H](NC(=O)OC)C(C)(C)C)C(C)(C)C | 5.42% [at 42.5 µM]
CCC1(C)NC(=O)NC1=O (stereo not given) | -1.88%
CCCCCCCCCC/C=C/C#N | 1.11%
CCC(=O)Nc1ccc(O)cc1 | 2.16% [at 42.5 µM]

SMILES | activity change, negative = cytotoxicity
COc1ccc2nc(NC(=O)Nc3ccccc3)sc2c1 | -3.03% [at 42.5 µM]
NC1=NCC2c3ccccc3Cc3ccccc3N12 (stereo not given) | 0.0822% [at 42.5 µM]
CCC/C=C/CO | -1.47%
O=C1C=CC(=O)O1 | 1.95%
Cc1cccc(C)c1NC(=O)CN1CCCCCC1 | 2.64% [at 42.5 µM]
CCCCCCCCc1ccc(S(=O)(=O)O)cc1 | 0.289%
CC/C=C\CCOC(=O)C(C)C | 3.13%
Cc1c(C(=O)NCCO)[n+](=O)c2ccccc2n1[O-] | -0.0807% [at 42.5 µM]
NCCCN1CCN(CCCN)CC1 | 0.261%
CCCCCCCOC(=O)CCC | -0.338%
CN1CCN(C2=Nc3ccccc3Oc3ccc(Cl)cc32)CC1 | 0.837% [at 42.5 µM]
C=CC(C)(O)CC/C=C(\C)CCC=C(C)C (stereo not given) | -4.6%
CNCCC(Oc1ccccc1OC)c1ccccc1 (stereo not given) | -0.838% [at 42.5 µM]
OCc1c2ccccc2cc2ccccc12 | 0.671%
O=C1CCN(c2ccccc2)N1 | 3.5%
CC(=O)N(CC(O)CN(C(C)=O)c1c(I)c(C(=O)NCC(O)CO)c(I)c(C(=O)NCC(O)CO)c1I)c1c(I)c(C(=O)NCC(O)CO)c(I)c(C(=O)NCC(O)CO)c1I (stereo not given) | 2.38% [at 42.5 µM]
O=Cc1ccc(F)c(Br)c1 | 1.91%
COC(=O)/C=C(/C)N | 2.67% [at 42.5 µM]
CC(C)C1=CC2=CC[C@@H]3[C@](C)(CCC[C@@]3(C)C(=O)O)[C@H]2CC1 | -0.503%
CCCC1CCC(=O)O1 (stereo not given) | 0.375%
